# Source: PubChem BioAssay (National Center for Advancing Translational Sciences (NCATS))
# This is one part of a sample in which hits are shown more often than they occur.
# TDP1 cell noCPT: qHTS for Inhibitors of human tyrosyl-DNA phosphodiesterase 1 (TDP1): qHTS in cells in absence of CPT; DT40 Tdp1-/- hTDP1 cells, no CPT, ATP luminescence, 48 h; Potency, µM (series often up to 46.2 µM), for the others: top-dose activity change, negative = growth inhibition, most hits filed as inhibitors; 420,000 tested, 15% active; also: potency is read from the fitted curve at half-maximal effect; nearly all actives have a fitted effect of over 55% in size
#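 Growth kinetics read by CellTiter-Glo luminescence after ≥48 hr at 37 °C. Cells: DT40 Tdp1-/- stably carrying human TDP1, 400 per well, compound exposure in the absence of CPT (DMSO vehicle).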
# TDP1 cell CPT: qHTS for Inhibitors of human tyrosyl-DNA phosphodiesterase 1 (TDP1): qHTS in cells in presence of CPT; 420,000 tested, 12% active; chicken DT40 Tdp1-/-;hTDP1 cells + 20 nM CPT, ATP luminescence, 48 h; Potency, µM (series often up to 46.2 µM), for inactives: top-dose activity change, negative = growth inhibition, hits mostly inhibitors; also: potency is read from the fitted curve at half-maximal effect; nearly all actives have a fitted effect of over 55% in size
#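 Cell growth measured by CellTiter-Glo luminescence after a minimum 48 h, 37 C compound exposure with 20 nM CPT in Tdp1-knockout DT40 cells stably expressing hTDP1, seeded 400/well; qHTS titration format.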
# HT1080-NT tox: qHTS for induction of synthetic lethality in tumor cells producing 2HG: qHTS for the HT-1080-NT fibrosarcoma cell line; HT-1080-NT fibrosarcoma viability, CellTiter-Glo ATP luminescence, 48 h; Potency, µM (top dose mostly 46.1 µM), for the others: top-dose activity, negative = less viability, usual class: cytotoxic; 360,000 tested, 1.6% active; AID 686970, 2013;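 also: NT is the 2HG producing partner of a matched IDH1 knockdown line; potency is read from the fitted curve at half-maximal effect; 0% = DMSO-treated cells and -100% = media-only wells without cells; nearly all actives have a fitted effect of over 55% in size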
#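 Read-out is CellTiter-Glo luminescence after 10 minutes at room temperature, following 48 hours' compound treatment of HT-1080-NT cells (750 cells/well, RPMI, 5% FBS, 37 degrees C).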
# HT1080 IDH1KD tx: qHTS for induction of synthetic lethality in tumor cells producing 2HG: qHTS for the HT-1080-IDH1KD cell line | 360,000 tested, 2% active | Potency, µM (titrated, usually from 46.1 µM), inactives show top-dose activity, negative = toxicity, most hits filed as cytotoxic | AID 686971, 2013 | HT-1080 IDH1 knockdown viability, ATP luminescence, 48 h;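 also: potency is read from the fitted curve at half-maximal effect; 0% = DMSO wells and -100% = cell-free medium wells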
#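 IDH1KD HT-1080 cells, 750/well, RPMI + 5% FBS; compound pinned after 2 h settling; 48 h, 37 °C; CellTiter-Glo luminescence; % activity normalised to DMSO and no-cell wells; curves fitted, classed by r2 and efficacy.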
# IL1B secr inh: qHTS for Inhibitors of Inflammasome Signaling: IL-1-beta AlphaLISA Primary Screen; activity change, % at 57.5 µM; 360,000 tested, 4.7% active; THP-1 LPS/ATP IL-1B secretion, AlphaLISA, 16 h; stronger effect = lower value; in the data active = activity change below about -50%; inconclusive = mostly about -30% to -49%
#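 THP-1 cells pretreated 1 hr with compounds (up to 57.5 uM final), then stimulated with LPS (250 ng/mL final) plus ATP (1.25 mM final); secreted IL-1B measured by AlphaLISA after 16 hr, decreased signal indicating inhibition.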
# 12-LOX inh: Primary qHTS assay for inhibitors of human arachidonate 12S-lipoxygenase (ALOX12): Round 2; Polyunsaturated fatty acid lipoxygenase ALOX12 (Homo sapiens), P18054; purified 12hLO, xylenol orange hydroperoxide absorbance; Potency, µM (series often up to 108 µM), for inactives: at the top dose activity change, negative = inhibition, most hits filed as inhibitors; 580,000 tested, 1.1% active; AID 1671190, 2021; also: potency is read from the fitted curve at half-maximal effect
# Target sequence (P18054 whole entry, looked up): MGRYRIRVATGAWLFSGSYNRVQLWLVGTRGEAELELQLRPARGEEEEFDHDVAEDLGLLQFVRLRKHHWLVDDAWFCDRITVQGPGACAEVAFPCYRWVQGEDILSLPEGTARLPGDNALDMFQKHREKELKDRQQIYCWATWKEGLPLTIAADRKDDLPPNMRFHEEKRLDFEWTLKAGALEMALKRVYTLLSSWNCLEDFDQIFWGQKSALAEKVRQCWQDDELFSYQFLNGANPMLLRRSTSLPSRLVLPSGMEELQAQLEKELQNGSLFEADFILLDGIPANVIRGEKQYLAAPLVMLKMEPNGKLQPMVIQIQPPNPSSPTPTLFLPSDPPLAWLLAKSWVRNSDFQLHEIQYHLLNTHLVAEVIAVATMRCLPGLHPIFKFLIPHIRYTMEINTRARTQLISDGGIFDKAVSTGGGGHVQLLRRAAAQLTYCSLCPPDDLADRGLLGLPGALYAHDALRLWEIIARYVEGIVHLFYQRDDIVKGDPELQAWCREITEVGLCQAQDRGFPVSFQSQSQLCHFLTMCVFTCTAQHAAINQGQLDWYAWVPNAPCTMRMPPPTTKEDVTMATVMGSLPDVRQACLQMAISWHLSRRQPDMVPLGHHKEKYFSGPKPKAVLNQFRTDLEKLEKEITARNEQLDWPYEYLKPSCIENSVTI
#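 Purified human 12hLO (150 nM final) in 25 mM Hepes, 0.01% Triton X-100, pH 7.0 was preincubated 15 min at room temperature with compound. Then 40 uM arachidonic acid was added, 30 min. Hydroperoxide was read by Fe-XO absorbance ratio 573/405 nm.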
# * = called active by the depositor; ? = inconclusive; . = not tested or not shown; ! = not active in a repeat; [ ] = remark or other dose. Unless noted, calls follow the shape of the dose curve; as a rule, active = well fitted curve in the direction sought with a large enough effect; inconclusive = small, poorly fitted or top-dose-only effect, or another doubt; inactive = no such curve, though single readings can be large; an effect the other way counts as inactive or inconclusive. Unless noted, % is scaled to controls: 0 for no effect and ±100 for the full control effect.
SMILES,TDP1 cell noCPT,TDP1 cell CPT,HT1080-NT tox,HT1080 IDH1KD tx,IL1B secr inh,12-LOX inh
COc1ccc(Cl)cc1NC(=O)N1CCN(c2nnc(C)c3c(C)n(-c4ccccc4)nc23)CC1,.,.,.,.,.,7.3%
CCC1=C[C@@H]2CN(C1)Cc1c([nH]c3ccccc13)[C@@](C(=O)OC)(c1cc3c(cc1OC)N(C)[C@H]1[C@@](O)(C(=O)OC)[C@H](OC(C)=O)[C@]4(CC)C=CCN5CC[C@]31[C@@H]54)C2,0.0531µM*,0.0596µM*,.,.,.,.
CN(C)C[C@@H]1CN(c2ncccn2)C[C@H]1NC(=O)c1ccc2cc[nH]c2c1,.,.,.,.,.,17.0%
Oc1ccc(Br)cc1C1C=C(c2ccc3c(c2)OCO3)NC(c2ccc(Br)cc2)N1 (stereo unspecified),7.94µM*,10µM*,.,.,.,.
O=C(NCc1cccs1)C1CCCN1C(=O)Nc1ccccc1Cl (stereo unspecified),23.1µM*,5.8%,5.6%,15.6%,1.0,5.6%
C=CCOc1c(Br)cc(/C=N/NC(=O)Cc2ccc(C(F)(F)F)cc2[N+](=O)[O-])cc1OC,13µM*,11.6µM*,-19.1%,-7.4%,29.1,0.8%
Cc1ncc([N+](=O)[O-])n1CCOC(=O)Nc1ccc([N+](=O)[O-])cc1,7.2%,1.2%,-0.4%,-6.2%,35.8,-0.3%
COc1cc(/C=c2/sc3nc(-c4ccccc4)c(-c4ccccc4)n3c2=O)cc(OC)c1OC,10.3µM*,6.51µM*,1.0%,-0.4%,3.0,5.9%
CCc1nc2ccc(C(=O)NCC3CCCCC3)cn2c1N(CCC(C)C)CCN(C)C,25.9µM*,18.4µM*,18.4µM*,16.4µM*,18.2,4.6%
Cc1ccc(NC(=S)N(CCN(C)C)C(C)c2ccco2)cc1C (stereo unspecified),?,18.4µM*,8.0%,12.9%,-18.6,32.4%
CCc1cc(=O)n(CC(=O)Nc2ccc(C)cc2C)c(-c2ccccc2)n1,.,.,.,.,.,2.0%
CCOC(=O)c1[nH]c(C)c(C(=O)Nc2cccc(Cl)c2C)c1C,16.4µM*,10.3µM*,11.2µM*,7.94µM*,22.0,-2.7%
COCCn1c(N(C)Cc2ccccc2)nc2c1c(=O)n(C)c(=O)n2C,.,.,.,.,.,-10.5%
Cc1nnc(NC(=O)c2cccc(S(=O)(=O)N3CCN(C)CC3)c2)s1,-24.8%,-10.7%,7.3%,6.9%,16.5,-23.8%
COc1ccc(NC(=O)c2cccn2-c2nnc(N3CCCCC3)s2)cc1,?,?,.,.,.,0.4%
Cc1ccccc1NC(=O)c1cccc(S(=O)(=O)Oc2ccc([N+](=O)[O-])cc2)c1,?,?,-5.8%,0.0%,-58.4*,5.2%
S=C(NCCCc1ccccc1)Nc1ccccc1,?,23.1µM*,-12.1%,-0.2%,31.8,?
CCCCCC1CCCC(=O)O1 (stereo unspecified),.,.,.,.,.,-4.4%[176 µM]
CCCCCCCCCCOC(=O)Cn1c(COc2ccccc2)[n+](C)c2ccccc21,2.59µM*,5.8µM*,-24.1%,-6.1%,0.0,0.0%
O=C(COc1nc2ccccc2nc1N1CCOCC1)Nc1ccccc1,.,.,.,.,.,4.9%
Cc1cccc(-n2nc(C)c3c2NC(=O)CC3C(=O)c2ccccc2)c1C (stereo unspecified),.,.,.,.,.,1.5%
CN(C)C(CNC(=O)c1cc(S(=O)(=O)N(C)c2ccccc2)ccc1Cl)c1cccs1 (stereo unspecified),6.51µM*,5.8µM*,-7.8%,-4.6%,-1.7,11.1%
CC(=O)c1ccc(S(=O)(=O)NC2CC(=O)N(c3ccc(Cl)cc3)C2)cc1 (stereo unspecified),13µM*,?,-7.2%,0.4%,6.8,-14.0%
COc1ccc(Nc2nnc(-c3ccccc3)c3ccccc23)cc1C(=O)N1CCCCC1,-22.4%,-26.2%,-5.1%,-19.0%,-14.3,-20.3%
FC(F)(F)c1nc2ccccc2n2c(-c3ccc(Cl)cc3Cl)nnc12,20.6µM*,20.6µM*,?,?,-4.0,56.7%
SMILES,TDP1 cell noCPT,TDP1 cell CPT,HT1080-NT tox,HT1080 IDH1KD tx,IL1B secr inh,12-LOX inh
Cc1nc(SCc2ccc(O)c([N+](=O)[O-])c2)n[nH]1,-17.0%,?,-0.6%,4.4%,7.9,?
O=C1[C@@H]2C[C@@H](CN2C(=O)c2ccc(C(F)(F)F)cc2)Oc2ccccc2N1Cc1ccccc1,.,.,.,.,.,-12.3%
Cc1ccc([N+](=O)[O-])cc1-c1ccc(/C=N/NC(=O)c2cc3c(ccc4ccccc43)o2)o1,8.2µM*,?,17.1%,8.9%,1.9,2.0%
Cc1ccc(Nc2nc(N)nc(CSc3nc4ccccc4s3)n2)cc1,?,?,?,?,-70.4*,2.3%
CC(C)c1ccc2[nH]c(O)c(N=NC(=O)c3ccc(CSc4nncn4C)cc3)c2c1,16.4µM*,23.1µM*,-6.9%,-5.5%,?,2.5%
CC(C)(C)c1cc(C(=O)NNc2cc(C(F)(F)F)ccc2Cl)n(Cc2ccccc2)n1,20.6µM*,?,?,?,-80.2*,21.5%
COc1cc(/C=N/N=C2/C(=O)Nc3ccccc32)cc(OC)c1O,?,-49.3%,-13.8%,?,?,-29.8%
CCCCN(C(=O)c1ccccc1Br)C(c1ccc(OC)cc1)c1nc2ccccc2[nH]1 (stereo unspecified),?,16.4µM*,?,?,-2.6,?
O=C(N[C@@H](Cc1ccccc1)C(=O)N1CCN(S(=O)(=O)c2ccccc2F)CC1)c1ccco1,?,?,10.4%,11.6%,5.5,-0.1%
Oc1ccc(C[C@H]2CNCCN2CCc2cc(C(F)(F)F)cc(C(F)(F)F)c2)cc1,?,10.3µM*,?,-0.4%,?,?
COc1cccc(C(O)c2nc(-c3cccc(C(C)C)c3)cs2)c1 (stereo unspecified),?,?,-21.1%,?,0.0,?
Cn1c(=O)[nH]c(=O)c2[nH]c(CN3CCN(c4cccc(Cl)c4)CC3)nc21,.,.,.,.,.,11.5%
Cc1csc2nc(-c3cccc(NC(=O)c4ccc(S(N)(=O)=O)cc4)c3)cn12,16.4µM*,?,.,.,.,-28.3%
Cc1oc(-c2ccc(Cl)cc2)nc1CN1CCC(C(=O)NCC2CCCO2)CC1 (stereo unspecified),-1.3%,-9.3%,-10.0%,-8.0%,?,-8.7%
Cc1cccc(Nc2nnc(-c3ccc(C)c(S(=O)(=O)N4CCOCC4)c3)c3ccccc23)c1,6.51µM*,16.4µM*,.,.,.,-8.9%
CCN(CC)C(=O)CSc1nc2ccc(NC(=O)CSc3nccn3C)cc2s1,16.4µM*,-29.2%,-21.7%,-4.8%,-53.0*,1.7%
